In PubChem BioAssay AID1918 (Vanderbilt High Throughput Screening Facility, 2009):
Screen size: about 130,000 compounds; about 2,500 (1.9%) were called active. This is one part of a sample in which actives are shown more often than they occur.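 How the source made its calls: active means signal ratio slope over the read window, or its plate-corrected B-score, at least 3 SD from the plate mean, either direction; inactive means the rest.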

molecular target: ATP-sensitive inward rectifier potassium channel 1 (Homo sapiens) (UniProt P48048); assay: ROMK potassium channel modulators, primary screen, cell-based, thallium flux, MLSMR library (AID 1918); details: Tet-inducible ROMK, thallium flux fluorescence; at 10 µM; actives lie on both sides;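 further: B-score of the F/F0 ratio slope over 7 to 12 s after thallium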
Sequence (P48048 whole entry, looked up): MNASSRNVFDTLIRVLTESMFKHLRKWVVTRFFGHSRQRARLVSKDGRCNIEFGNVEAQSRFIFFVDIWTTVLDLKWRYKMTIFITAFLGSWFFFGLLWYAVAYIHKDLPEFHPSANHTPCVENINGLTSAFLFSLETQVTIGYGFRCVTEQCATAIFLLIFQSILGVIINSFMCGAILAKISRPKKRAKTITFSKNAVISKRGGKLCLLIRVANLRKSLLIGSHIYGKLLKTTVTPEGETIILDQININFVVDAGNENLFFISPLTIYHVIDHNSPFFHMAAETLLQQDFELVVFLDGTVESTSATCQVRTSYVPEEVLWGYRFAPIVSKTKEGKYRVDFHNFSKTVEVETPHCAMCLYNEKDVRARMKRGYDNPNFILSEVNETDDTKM

B-score, inactive:
CCC(CC)c1nnc(NC(=O)c2nn(C)c(=O)c3ccccc23)s1 -0.146
COc1cc(NC(=O)COC(=O)c2cnc(C)cn2)c(C)cc1[N+](=O)[O-] -0.377
Cc1ccc(N2C(=O)CC(Nc3cccc4ccccc34)C2=O)cc1 (configuration not stated) -0.14
CCCCNC(=O)c1ccc(-n2c(=S)[nH]c3ccccc3c2=O)cc1 0.371
CCOC(=O)C1CCCN(C(=O)COc2ccc(N(C)S(=O)(=O)c3ccc(C)cc3)cc2)C1 (configuration not stated) 0.882
COc1cccc(NC(=S)N(Cc2ccc(C)cc2)Cc2ccccn2)c1 0.0921
C[C@H](NC(=O)c1ccccc1Cl)C(=O)OCCOc1cccc(Cl)c1 0.0242
O=C(CN1CCN(S(=O)(=O)/C=C/c2ccccc2)CC1)Nc1ccc(N2CCOCC2)cc1 1.12
COc1ccccc1C(c1nnnn1CC1CCCO1)N1CCN(c2ccccc2)CC1 (configuration not stated) -0.18
COc1cc2sc(C)nc2cc1C 1.46
CN1CCN(CC(=O)Nc2cccc([N+](=O)[O-])c2)CC1 0.51
CCOC(=O)CSc1ccccn1 -0.519
COCCNC(=O)c1ccc(-n2c(SCc3cccnc3)nc3ccccc3c2=O)cc1 -0.255
CC(=O)Nc1ccc(S(=O)(=O)N(C)c2ccc(OCC(=O)OCC(=O)N3CCCCC3)cc2)cc1 0.712
COC(=O)Cc1nc2ccccc2[nH]1 -0.0215
Cc1cccc2cc(CN(Cc3ccc4c(c3)OCO4)Cc3nnnn3C3CCCC3)c(=O)[nH]c12 0.0136
COc1ccc(C(C)=O)cc1CSc1nc2nc(C)cc(C)n2n1 1.28
Cc1ccc(C2C3=C(Nc4[nH]n(-c5ccccc5)c(=O)c42)c2ccccc2C3=O)cc1 (configuration not stated) -2.43
CCCCCOC(=O)c1ccc(N2C(=O)C3C4C=CC(C4)C3C2=O)cc1 (configuration not stated) -0.208
Oc1c(C=Nc2cccc3nsnc23)ccc2ccccc12 -0.773
CC(C)CCN1CCN(C/C=C/c2ccco2)CC1CCO (configuration not stated) 0.0943
COc1ccc(/C=N/NC(=O)C(C)N(c2ccc(OC)cc2)S(C)(=O)=O)cc1 (configuration not stated) -0.0127
COC(=O)N/N=C/c1cn(CCCOc2ccc(C)cc2)c2ccccc12 0.506
CCC(C)(C)NC(=O)C(c1cccc(OC)c1OC)N(CC(C)C)C(=O)CCC(=O)Nc1cc(C)on1 (configuration not stated) -1.25
COc1cccc(-n2c(=S)sc3c(=O)n(-c4ccccc4OC)c(SCC4OCCO4)nc32)c1 0.408
CC1CCCN(S(=O)(=O)c2ccc(C(=O)Nc3nnc(-c4ccncc4)o3)cc2)C1 (configuration not stated) 0.153
COc1ccc(S(=O)(=O)N2CCCCCC2)cc1C(=O)OCC(=O)Nc1cc(C)on1 0.559
CCCOc1ccc(C(=O)NCCc2ccccc2)cc1 0.056
O=C(Nc1cccc([N+](=O)[O-])c1)Nc1ccc(Cl)cn1 0.868
O=c1[nH]n2c(-c3ccccc3)nc(O)c2c2ccccc12 2.45
COc1ccc(/C=N/S(=O)(=O)c2ccccc2)cc1OC -0.975
Cc1cccc(OP(=O)(Nc2c(C)n(C)n(-c3ccccc3)c2=O)Oc2cccc(C)c2)c1 -0.868
Cc1ccc(C(=O)N/C(=C\c2ccco2)C(=O)N2CCSCC2)cc1C 1.44
COc1ccc(NC(=S)Nc2ccc(S(N)(=O)=O)cc2)c(C)c1 0.982
O=C1CC(=O)Nc2cc(S(=O)(=O)N3CCN(c4cccc(C(F)(F)F)c4)CC3)ccc2N1 -0.0476
Nc1nnn(CC(=O)N/N=C/c2ccc(O)cc2)n1 0.102
CNC(=O)C(=O)N/N=C/c1ccccn1 1.14
COc1ccc(N2CCN(C(=O)C3CCN(S(=O)(=O)c4ccc(C)cc4)CC3)CC2)cc1 0.00237
CN(C)/C=C(/C(=O)c1ccccc1)S(=O)(=O)c1ccc(Cl)cc1 -0.0973
CCc1cc2c(=O)c(-c3ccc(F)cc3)c(C(F)(F)F)oc2cc1OCC(=O)O -0.413
Cc1cc([N+](=O)[O-])nn1CCCC(=O)Nc1cccnc1Cl 0.471
O=C(Nc1ccccc1Cl)c1ccc2nsnc2c1 -0.621
O=S(=O)(c1ccc2c(c1)OCCO2)N1CCc2ccccc21 0.399
CCOCCCNCc1cc(Br)ccc1OCC -0.61
Cc1cccc(-n2c(C)cc(/C=N/NC(N)=S)c2C)c1 2.21
O=C(COC(=O)CC1CC2CCC1C2)NC(=O)NC1CCCC1 (configuration not stated) -0.0323
COc1ccc(C2C(C(C)=O)=C(O)C(=O)N2c2nccs2)cc1 (configuration not stated) 0.28
C=CCOC(=O)C1=C(C)N=C2SCCC(=O)N2C1/C=C/c1ccccc1OC (configuration not stated) -2.24
CCOC(=O)CSc1nnc(-c2ccc([N+](=O)[O-])cc2)o1 -0.954
O=C(Cn1ncc(N2CCCC2)c(Br)c1=O)c1ccc(Cl)cc1 -0.342

B-score, active:
N=c1n(CCc2ccccc2)c2ccccc2n1Cc1ccccc1F -3.48
Oc1ccc2ccccc2c1N=Nc1nccs1 2.22
Cc1ccccc1C(OCC(O)CN1CCCCC1CCO)c1ccccc1 (configuration not stated) -4.16
CCC1(C)Cc2c(sc3[nH]c(=S)n(Cc4ccccc4)c(=O)c23)CO1 (configuration not stated) 5.27
O=C1C(=O)N(c2ccccc2)c2ccccc21 3.08
CCOC(=O)c1c(NC(=O)CCl)sc(C(=O)N(CC)CC)c1C 1.96
Cc1cc(/C=C2/C(=N)N3C(=NC2=O)SN=C3S(C)(=O)=O)c(C)n1-c1ccccc1 1.2
CNC(=O)/C(C#N)=C/c1c(F)cccc1Cl -5.65
COC(=O)C[n+]1cccc2ccccc21 -4.33
CC(C)CN(CC(C)C)CC(O)CN(c1ccccc1)S(=O)(=O)c1ccccc1[N+](=O)[O-] (configuration not stated) -2.88
O=[N+]([O-])c1ccc(N=Cc2c(O)ccc3ccccc23)cc1 -4.23
N#C/C(=C\C1=C(N2CCOCC2)C(=C\c2ccccc2)/CC1)C(=O)Nc1ccccc1F -3.73
